Some test systems named below: PIK3C2G; PIK3CA; PIK3CB; PIK3CD; PIK3CG; PIKFYVE; PIM1; PIM2; PIM3; PIP5K1A; PIP5K1C; PIP5K2B; PKMYT1; PKN1; PKN2; PLK1.
Holding throughout (settings): concentration: 1 μM, replicates: in singlicate; n = 1
For another experiment, the system named is T1, PIK4CB.
T1 construct: gene PI4KB

The subject of the next experiment is T2, PIP5K2C.
T2 construct: gene PIP4K2C

The subject of a further experiment is T3, PKAC-alpha.
T3 construct: gene PRKACA

Another experiment concerns T4, PKAC-beta.
T4 construct: gene PRKACB

Each structure is given as a SMILES string.
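Note: KINOMEscan kinase panel screen.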

With `CN(C)CCNS(=O)(=O)c1ccc(-c2ccnc3[nH]ccc23)cc1` [GSK977620], the “%Inh” value was found to be 0% in the experiment on PIK3C2G; 0% with PIK3CA; 0% in the experiment on PIK3CB; 9% with PIK3CD; 8% in the experiment on PIK3CG; 0% in the experiment on PIK4CB. Besides, the “%Inh” value in the experiment on PIKFYVE is 0%; in the experiment on PIM1, 1%; with PIM2, 0%; with PIM3, 0%; in the experiment on PIP5K1A, 8%; in the experiment with PIP5K1C it was 32%. The “%Inh” value in the experiment on PIP5K2B is 0%; with PIP5K2C, 0%; with PKAC-alpha, 98.4%; with PKAC-beta, 97.7%; in the experiment on PKMYT1 it was 14%; in the experiment with PKN1, 9%. Further, the figures for the “%Inh” value in the experiment with PKN2 and in the experiment on PLK1 were 56% and 0%, respectively.

Consider `N#Cc1cnc2cc(-c3cnc(CNCCN4CCOCC4)s3)ccc2c1Nc1ccc(Oc2ccccc2)cc1` [GW664114], for which the “%Inh” value in the experiment on PIK3C2G is 0%; in the experiment on PIK3CA it was 0%; with PIK3CB, 0%; in the experiment on PIK3CD it was 7%; with PIK3CG, 0%; in the experiment on PIK4CB, 11%. The “%Inh” value in the experiment with PIKFYVE was 100%; in the experiment on PIM1, 11%; in the experiment with PIM2, 0%; in the experiment with PIM3 it was 8%; in the experiment with PIP5K1A, 25%; with PIP5K1C, 34%. Also, the “%Inh” value was determined as 31% with PIP5K2B; 41% in the experiment on PIP5K2C; 0% in the experiment with PKAC-alpha; 0% in the experiment with PKAC-beta; 0% in the experiment on PKMYT1; 13% in the experiment on PKN1. Moreover, the “%Inh” value in the experiment on PKN2 and in the experiment on PLK1 was 0% throughout.

As for `COc1cccc(NC(=O)NCCNc2ccnc(Nc3ccc(F)cc3)n2)c1` [GSK1379879], the “%Inh” value in the experiment on PIK3C2G was 10%; in the experiment on PIK3CA, 0%; in the experiment with PIK3CB, 0%; in the experiment with PIK3CD it was 0%; in the experiment on PIK3CG, 0%; in the experiment on PIK4CB, 0%. In addition, the “%Inh” value stood at 8% in the experiment on PIKFYVE; 13% in the experiment with PIM1; 0% with PIM2; 0% in the experiment on PIM3; 40% in the experiment on PIP5K1A; 63% with PIP5K1C. The “%Inh” value in the experiment on PIP5K2B was 13%; in the experiment with PIP5K2C, 29%; in the experiment on PKAC-alpha, 0%; in the experiment with PKAC-beta, 0%; with PKMYT1, 1%; in the experiment with PKN1, 12%. Further, the “%Inh” value with PKN2 and in the experiment on PLK1 was 0% throughout.

For `COc1ccc(C)c(Nc2ccnc(Nc3ccc(-c4cnc[nH]4)cc3)n2)c1.Cl` [GW784041], the “%Inh” value in the experiment with PIK3C2G was 11%; with PIK3CA, 0%; in the experiment with PIK3CB, 0%; in the experiment on PIK3CD, 0%; with PIK3CG, 11%; in the experiment with PIK4CB, 58%. The “%Inh” value in the experiment with PIKFYVE is listed as 0%; in the experiment on PIM1, 0%; with PIM2, 9%; with PIM3, 0%; in the experiment on PIP5K1A, 0%; in the experiment on PIP5K1C, 33%. Further, the “%Inh” value in the experiment with PIP5K2B came to 33%; in the experiment on PIP5K2C it was 67%; with PKAC-alpha, 8%; in the experiment on PKAC-beta, 22%; with PKMYT1 it was 2%; in the experiment on PKN1, 0%. The “%Inh” value in the experiment on PKN2 was determined as 0%; in the experiment with PLK1, 11%.

On to `Cc1ccc(C)c(NC(=O)Nc2ccc(C)c(-c3ccc(C(=O)Nc4ccncc4)cc3)c2)c1` [GSK1398473], for which the “%Inh” value in the experiment with PIK3C2G is 0%; with PIK3CA, 0%; in the experiment on PIK3CB, 0%; with PIK3CD it was 0%; with PIK3CG it was 0%; with PIK4CB, 8%. For the same compound, the “%Inh” value with PIKFYVE stood at 0%; in the experiment with PIM1 it was 16%; with PIM2, 0%; in the experiment with PIM3, 1%; in the experiment with PIP5K1A, 0%; in the experiment with PIP5K1C, 0%. Besides, the “%Inh” value is 8% in the experiment with PIP5K2B; 2% in the experiment with PIP5K2C; 27% in the experiment on PKAC-alpha; 20% with PKAC-beta; 17% with PKMYT1; 26% in the experiment on PKN1. Besides, the “%Inh” value in the experiment with PKN2 and with PLK1 was 0% in each case.

Take `COc1ccc(C2=C(Nc3cccc(O)c3)C(=O)NC2=O)cc1` [SB-390766]: the “%Inh” value in the experiment on PIK3C2G is on record as 0%; with PIK3CA, 0%; with PIK3CB, 0%; in the experiment on PIK3CD, 2%; with PIK3CG, 0%; in the experiment on PIK4CB it was 9%. Further, the “%Inh” value came to 0% with PIKFYVE; 9% with PIM1; 0% with PIM2; 0% with PIM3; 4% with PIP5K1A; 82% in the experiment with PIP5K1C. Moreover, the “%Inh” value turned out to be 0% in the experiment with PIP5K2B; 10% in the experiment with PIP5K2C; 0% with PKAC-alpha; 0% with PKAC-beta; 13% in the experiment with PKMYT1; 0% with PKN1. Also, the figures for the “%Inh” value with PKN2 and in the experiment with PLK1 were 38% and 95.9%, respectively.

For the compound `Cc1ccc(NC(=O)c2ccnc(N3CCCCC3)c2)cc1-c1ccc(C(=O)NCC2CC2)cc1` [GW775610], the “%Inh” value in the experiment with PIK3C2G stood at 0%; with PIK3CA, 0%; in the experiment with PIK3CB, 0%; in the experiment with PIK3CD, 0%; in the experiment on PIK3CG, 36%; in the experiment on PIK4CB it was 8%. Further, the “%Inh” value is given as 24% with PIKFYVE; 0% in the experiment with PIM1; 0% with PIM2; 0% in the experiment on PIM3; 0% with PIP5K1A; 5% in the experiment with PIP5K1C. In addition, the “%Inh” value in the experiment on PIP5K2B worked out at 0%; in the experiment on PIP5K2C, 14%; with PKAC-alpha, 0%; in the experiment with PKAC-beta, 10%; with PKMYT1 it was 8%; in the experiment with PKN1, 0%. For the same compound, the “%Inh” value in the experiment on PKN2 and with PLK1 was 0% each time.

For `COc1cccc(-c2nc(-c3ccccc3)[nH]c2-c2ccncc2)c1` [SB-610250], the “%Inh” value with PIK3C2G is 0%; in the experiment with PIK3CA, 0%; in the experiment on PIK3CB, 0%; in the experiment on PIK3CD, 0%; with PIK3CG, 0%; in the experiment with PIK4CB, 13%. The “%Inh” value was determined as 63% in the experiment with PIKFYVE; 1% with PIM1; 0% in the experiment with PIM2; 0% in the experiment with PIM3; 0% with PIP5K1A; 38% in the experiment on PIP5K1C. The “%Inh” value is on record as 39% in the experiment on PIP5K2B; 8% with PIP5K2C; 0% with PKAC-alpha; 0% in the experiment with PKAC-beta; 0% in the experiment on PKMYT1; 0% in the experiment on PKN1. Besides, the “%Inh” value with PKN2 and in the experiment with PLK1 was 0% throughout.

On to `Cc1ccc(Nc2ccnc(Nc3ccc(C)c(F)c3)n2)cc1O.Cl` [GW582868], for which the “%Inh” value was determined as 0% in the experiment on PIK3C2G; 0% with PIK3CA; 0% in the experiment on PIK3CB; 11% in the experiment with PIK3CD; 0% with PIK3CG; 8% in the experiment on PIK4CB. Further, the “%Inh” value is recorded as 24% in the experiment with PIKFYVE; 52% in the experiment on PIM1; 0% in the experiment on PIM2; 0% in the experiment with PIM3; 27% with PIP5K1A; 47% in the experiment on PIP5K1C. The “%Inh” value with PIP5K2B is listed as 5%; with PIP5K2C, 70%; with PKAC-alpha, 0%; in the experiment with PKAC-beta it was 0%; in the experiment with PKMYT1 it was 0%; with PKN1 it was 23%. Also, the “%Inh” value in the experiment with PKN2 and with PLK1 was 0% in each case.

As to `Nc1ncc(-c2ccc3nccc(-c4ccncc4)c3c2)cc1S(=O)(=O)N1CCCCC1` [GSK1693850], the “%Inh” value with PIK3C2G is reported as 99.8%; in the experiment with PIK3CA, 100%; with PIK3CB, 96.9%; in the experiment on PIK3CD, 100%; with PIK3CG, 100%; with PIK4CB, 95.9%. The “%Inh” value with PIKFYVE worked out at 0%; in the experiment on PIM1, 8%; in the experiment with PIM2, 0%; in the experiment on PIM3, 0%; with PIP5K1A it was 0%; in the experiment with PIP5K1C it was 40%. Also, the “%Inh” value in the experiment on PIP5K2B came out at 0%; in the experiment on PIP5K2C, 62%; with PKAC-alpha it was 1%; with PKAC-beta, 0%; in the experiment on PKMYT1, 0%; in the experiment with PKN1, 9%. Also, the “%Inh” value in the experiment on PKN2 was found to be 0%; in the experiment on PLK1, 76%.

Source of the values: article PMC5540273 (PLoS ONE, 2017).
